Bioassay records (PubChem)
Compounds with a hit are over-represented: about 5.7% of the library has one in this group of screens.
hcDAF-12 act = H. contortus DAF-12 nuclear receptor activators, primary screen, cell-based, luminescence, HEK293, lit1-tk-luc reporter; HEK293 hcDAF-12 lit1-tk-luc reporter; 0% DMSO, 100% Δ7-dafachronic acid; AID 652067, 2013; activation, % at 6.8 µM; 1.4% of 370,000 active;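 active means activation above the mean of all tested compounds plus 3 SD, cut at about 5.5% in these data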;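 further: 100% = response to 3 µM Δ7-dafachronic acid high control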
ssDAF-12 act = S. stercoralis DAF-12 nuclear receptor activators, primary screen, cell-based, luminescence, HEK293, GRIP1 co-expression, lit1-tk-luc; Nuclear hormone receptor DAF-12 (Strongyloides stercoralis); HEK293 ssDAF-12/GRIP1 lit1-tk-luc reporter; % of 3 µM dafachronic acid response; activation, % at 6.8 µM; 1% of 370,000 active;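 active means activation above the mean over all tested compounds plus 3 SD, cut at about 0.9% in these data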;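 further: 0% = DMSO-only wells and 100% = 3 µM delta7-dafachronic acid wells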
DAX1 inh-1 = DAX1 (NR0B1) inhibitors on StAR promoter, primary screen, cell-based, luminescence, SF-1 (NR5A1), full-length DAX-1; inhibition, % at 6.8 µM; HEK293T StAR-luciferase reporter, SF-1/DAX-1 repression relief; 1.1% of 370,000 active;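 active means inhibition above the mean over all tested compounds plus 3 SD, cut at about 3.6% in these data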;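 further: 0% = DAX-1 cells with DMSO and 100% = cells lacking DAX-1 with DMSO; higher inhibition means more luminescence from relief of DAX-1 repression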
hgDAF-12 ag = H. glycines DAF-12 receptor agonists, primary screen, cell-based, luminescence, HEK293, GAL4 fusion, UAS-luciferase | Nuclear hormone receptor DAF-12 (Heterodera glycines), GAL4 fusion | HEK293 GAL4-hgDAF12 UAS-luciferase reporter, agonist luminescence; normalized to butyrate control | activation, % at 6.8 µM | 1.8% of 370,000 active | AID 687014, 2013;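 active means activation above a cutoff set at the mean of all screened compounds plus 3 SD, cut at about 10% in these data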;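 further: 0% = DMSO wells and 100% = sodium butyrate wells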
DAX1 inh-2 = DAX1 (NR0B1) inhibitors, primary screen, cell-based, HEK293, Gal4-DAX1, luciferase luminescence. Nuclear receptor subfamily 0 group B member 1 (Homo sapiens), P51843. HEK293 Gal4-DAX1 luciferase reporter. inhibition, % at 6.75 µM. 0.99% of 340,000 active. AID 504766, 2011;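 active means inhibition above the mean over all tested compounds plus 3 SD, cut at about 4.2% in these data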;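 further: 0% = DAX1-transfected cells with DMSO and 100% = empty-vector control cells with DMSO; inhibition shows as a rise in luminescence from relieved DAX1 repression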
AHR activator = AHR activators, primary screen, cell-based, luminescence, luciferase reporter, human; activation, % at 5 µM; 2.5% of 320,000 active; AID 2796, 2010; AHR-responsive luciferase reporter cells; in the data active means activation above about 47%;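 further: 0% = vehicle wells and 100% = reference agonist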
AHR act confirm = AHR activators, confirmation, cell-based, luminescence, luciferase reporter, human; shares compounds with AHR activator; human cells, AHR-responsive luciferase reporter; activation, % at 9 µM; 87% of 2,300 active; AID 2845, 2010; in the data active means activation above about 49%;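 further: HepG2 hepatoma cells carrying a DRE-driven firefly luciferase reporter; 0% = vehicle wells and 100% = reference agonist wells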
PXR counter = human PXR activators, counter-screen for AHR activator project, cell-based, luciferase luminescence; shares compounds with AHR activator; cell-based PXR reporter; activation, % at 11.6 µM; 88% of 2,300 active; AID 434939, 2010; in the data active means activation above about 11%;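 further: human hepatoma DPX-2 cells expressing full-length human PXR; 0% = DMSO and 100% = reference agonist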
Target sequence (O75469 whole entry, looked up): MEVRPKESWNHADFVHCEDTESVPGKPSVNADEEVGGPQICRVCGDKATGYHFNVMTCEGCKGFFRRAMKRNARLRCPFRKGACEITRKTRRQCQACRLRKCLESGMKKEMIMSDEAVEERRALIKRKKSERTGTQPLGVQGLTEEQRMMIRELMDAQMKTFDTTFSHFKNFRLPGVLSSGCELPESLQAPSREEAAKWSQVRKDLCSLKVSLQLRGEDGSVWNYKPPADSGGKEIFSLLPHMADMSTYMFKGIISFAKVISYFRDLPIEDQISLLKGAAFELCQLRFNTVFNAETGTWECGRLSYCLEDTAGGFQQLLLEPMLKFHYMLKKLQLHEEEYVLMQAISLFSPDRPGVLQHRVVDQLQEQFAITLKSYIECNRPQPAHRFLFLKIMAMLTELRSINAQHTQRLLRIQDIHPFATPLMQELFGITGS
* hit, by the source's call; / = no result shown.

SMILES	hcDAF-12 act	ssDAF-12 act	DAX1 inh-1	hgDAF-12 ag	DAX1 inh-2	AHR activator	AHR act confirm	PXR counter
CNC(=S)Nc1cccc(-c2cnc3ccccc3n2)c1	2	-1	1	5	1	118*	100*	19*
COc1ccc(NS(=O)(=O)c2ccc3oc(Nc4ccc5c(c4)OCCO5)nc3c2)cc1	1	-1	0	2	1	87*	60*	19*
Cc1cc(C)c(C#N)c(SCC(=O)c2ccccc2)n1	-1	-1	-1	-4	-1	148*	153*	29*
N/C(=N/OC(=O)c1ccc(Cl)cc1)c1ncc([N+](=O)[O-])s1	0	-1	0	0	/	1	/	/
c1ccc2c(c1)[nH]c1ccncc12	0	-1	0	3	0	4	/	/
CCCCNC(=O)C1CCCN1C(=O)Nc1ccc2c(c1)OCO2 (stereo unspecified)	2	-1	2	8	/	/	/	/
COc1ccc(OC)c(S(=O)(=O)N2CCCCC2C(=O)N2CCN(Cc3ccc(F)cc3)CC2)c1 (stereo unspecified)	-3	-2	-3	0	/	/	/	/
Cc1nc(Nc2cccc(O)c2)c2oc3ccccc3c2n1	-1	-1	0	0	0	/	/	/
Cc1cc2c(C)nc(-c3ccccc3)nc2o1	1	0	2	2	2	116*	159*	39*
Cc1ccc(/C=N\Nc2nc3ccc(Cl)cc3[nH]2)o1	3	-1	1	8	1	165*	117*	22*
Cc1c(C(=O)NCCCN2CCOCC2)oc2c1C1(CCC2)SCCS1	-1	0	0	2	0	109*	95*	181*
CC(C)CC(N)c1csc(NC(=O)Nc2ccccc2C(C)C)n1 (stereo unspecified)	-1	-2	-1	5	/	/	/	/
O=C(CNC(=O)c1ccc(Cl)cc1)NNC(=O)c1ccc(Br)cc1	2	-1	0	-1	0	1	/	/
N#CC1=C(N)Nc2nc3ccccc3n2C1c1ccc(F)cc1 (stereo unspecified)	-2	1.3*	-1	-2	-1	94*	80*	62*
O=C(N/N=C/c1ccc([N+](=O)[O-])cc1)c1cc2ccccc2o1	0	-2	0	3	2	1	/	/
Cc1ccc(OCCOc2ccc(Br)cc2/C=N\NC(N)=O)cc1	-2	-1	0	1	0	92*	27	6
CCc1nc2ccc(C(=O)NCCCn3ccnc3)cn2c1N(C)Cc1cccs1	-2	-2	0	-1	/	/	/	/
Cc1nc(SCc2nc3cc(Cl)c(F)cc3[nH]2)c2oc3ccccc3c2n1	-1	-1	0	-1	-1	0	/	/
c1csc(-c2ccn[nH]2)c1	0	-1	1	2	-1	6	/	/
COc1ccc(C)cc1NC(=O)C(OC(=O)C1=NNC(=O)CC1)c1ccccc1 (stereo unspecified)	-1	-1	1	0	0	83*	99*	36*
C/C(=N/Nc1ccc(F)cc1)c1ccc(Cl)s1	3	0	0	-1	1	84*	68*	/
O=c1[nH]c(CSc2ccccn2)nc2c1cnn2-c1ccccc1	-1	-2	0	7	-1	97*	71*	34*
COCC(=O)N1C[C@H]2CON(C)[C@H]2C[C@H]1c1ccc(N2CCCCC2)cc1	-2	0	-1	0	/	/	/	/
O=C1c2cccc3cccc(c23)C(=O)N1CCN1CCN(CC(O)COc2ccccc2)CC1 (stereo unspecified)	-1	-1	0	0	-1	87*	59*	16*
COc1ccc(C(=O)Nc2cccc(C(=O)Nc3cc(C)ccn3)c2)cc1	-2	-1	0	2	-2	/	/	/
SMILES	hcDAF-12 act	ssDAF-12 act	DAX1 inh-1	hgDAF-12 ag	DAX1 inh-2	AHR activator	AHR act confirm	PXR counter
COc1ccc2c(C)nc(Nc3nc(C)cc(C)n3)nc2c1	0	0	0	-1	2	109*	101*	21*
O=C(CCN1C(=O)/C(=C/c2ccccc2)SC1=S)NNC(=O)c1ccncc1	-1	-1	0	4	1	120*	15	5
Cn1ncc(Cl)c1C(=O)Nc1cccc(Cl)c1	-1	-1	-1	3	1	84*	106*	23*
CSc1ccccc1OCc1cc(C(=O)N(C)C(C)c2ccccn2)no1 (stereo unspecified)	-1	-1	-1	1	-1	/	/	/
Cc1ccc(NC(=S)N2CCN(CCN3C(=O)c4cccc5cccc(c45)C3=O)CC2)cc1	1	-2	0	1	0	107*	110*	57*
COc1cc(-c2ccc3sc(-c4ccsc4)c(C#CCO)c3c2)cc(OC)c1OC	-3	-2	-2	-4	-4	80*	61*	13*
CCc1nc2ccc(C(=O)Nc3ccc(OC)c(OC)c3)cn2c1N(C)Cc1cccs1	-4	-2	-2	-3	/	/	/	/
COCc1nnc(NC(=O)CCS(=O)(=O)c2ccccc2)s1	-2	-1	0	0	0	2	/	/
CC(=O)c1ccc(N2CCN(C(=O)c3cc4c(s3)CCCC4)CC2)cc1	-1	0	2	2	-1	1	/	/
Cc1cc(C)c(C#N)c(SCC(=O)c2cccs2)n1	4	0	-1	6	1	165*	112*	28*
C/C(=N\NC(=O)CSc1nc(C)cc(C)n1)c1cccs1	-3	-1	0	0	-1	110*	98*	50*
COC(=O)C1=C(Nc2ccccc2NC(=O)CCCC(=O)O)CSC1	1	0	1	-1	/	3	/	/
NC(=O)c1ccc(NS(=O)(=O)c2ccc(S(=O)(=O)N3CCCC3)cc2)cc1	-1	-2	-1	1	1	/	/	/
COc1ccc(Cn2c(=O)[nH]c3cc(C(=O)NCc4ccc5c(c4)OCO5)ccc3c2=O)cc1	-3	-1	0	0	-1	2	/	/
